Luc counter – Counterscreen for Luciferase (Kinase-Glo TM) Inhibition. Kinase-Glo luciferase, ATP luminescence, 8 min. Potency, µM (titrated, usually from 38.3 µM), inactives show at the highest dose activity change, negative = inhibition, most hits filed as inhibitors. 200,000 tested, 0.28% active. AID 1379, 2008. Luciferin 4-monooxygenase (Photuris pensylvanica), Q27757; further: on the % scale 0 is the no-effect control and ±100 the full control effect; nearly all actives have a fitted effect of over 60% in size
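Kinase-Glo luciferase light output from ATP and luciferin was measured with 10 uM ATP, within the enzyme's linear range. Buffer: 50 mM imidazole pH 7.2, 50 mM KCl, 7 mM MgCl2, 0.01% Tween 20, 0.05% BSA; luminescence read after 8 min at ambient temperature.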
NPC1 promoter act – qHTS Assay for NPC1 Promoter Activators. 320,000 tested, 2.4% active. AID 485313, 2010. Potency, µM (top dose mostly 9.22 µM), for inactives: top-dose activation, usual class: activators. Huh7 NPC1 promoter luciferase reporter, 24 h; further: % of control where 0% means no effect; nearly all actives have a fitted effect of over 60% in size
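Compounds in DMSO were transferred onto Huh7 NPC1-luciferase reporter cells pre-incubated 2 h; after 24 h at 37 °C, Amplite reagent was dispensed and luminescence recorded 10 min later.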
FLuc modulator – qHTS profiling assay for firefly luciferase inhibitor/activator using purifed enzyme and Km concentrations of substrates (counterscreen for miR-21 project); 360,000 tested, 6.9% active; purified FLuc, Km substrates, luminescence inhibition; Luciferin 4-monooxygenase (Photinus pyralis), P08659; Potency, µM (highest dose often 57.5 µM), for the others: at the top dose activity change, negative = inhibition, actives largely listed as inhibitors; AID 588342, 2011;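 further: plate controls were vehicle for no effect and reference inhibitor for full effect; nearly all actives have a fitted effect of over 55% in size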
Target sequence (P08659 whole entry, looked up): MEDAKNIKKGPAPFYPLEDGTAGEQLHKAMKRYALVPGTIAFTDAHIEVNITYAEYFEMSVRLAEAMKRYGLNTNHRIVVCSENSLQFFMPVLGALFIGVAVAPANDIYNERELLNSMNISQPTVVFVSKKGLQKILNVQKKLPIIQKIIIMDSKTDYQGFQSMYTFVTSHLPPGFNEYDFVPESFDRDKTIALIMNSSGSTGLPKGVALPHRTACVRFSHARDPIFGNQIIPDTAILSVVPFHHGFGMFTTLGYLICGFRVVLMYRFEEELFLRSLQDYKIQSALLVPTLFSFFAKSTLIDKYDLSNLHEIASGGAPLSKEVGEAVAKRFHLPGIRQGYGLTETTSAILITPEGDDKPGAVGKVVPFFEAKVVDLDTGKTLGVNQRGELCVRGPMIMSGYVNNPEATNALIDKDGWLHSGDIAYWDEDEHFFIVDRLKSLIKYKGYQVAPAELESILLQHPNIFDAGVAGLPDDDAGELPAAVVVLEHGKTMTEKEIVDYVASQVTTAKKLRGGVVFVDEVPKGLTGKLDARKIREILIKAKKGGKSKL
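Purified P. pyralis luciferase (10nM final) with 10uM D-luciferin and 10uM ATP (Km levels) in 50mM Tris acetate pH 7.5, 10mM Mg acetate, 0.01% Tween-20, 0.05% BSA; qHTS 6-point titration, ~60 µM downward; luminescence read.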
SMN2 splice enh – qHTS Assay for Enhancers of SMN2 Splice Variant Expression; Potency, µM (top dose mostly 46.1 µM), for the others: top-dose activity change, positive = activation, most hits filed as activators; AID 1458, 2008; 210,000 tested, 2.8% active; HEK293 SMN2-luciferase splicing reporter, luminescence, 30-36 h; further: % of control where 0% means no effect; nearly all actives have a fitted effect of over 55% in size
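qHTS luciferase splicing reporter: luminescence rises when SMN2 exon 7 is included in transfected HEK293 cells. Compound exposure lasted 30-36 h at 37C, with 4.5 mM final sodium butyrate as control, followed by a ONE-Glo read.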
Rab9 prom act – qHTS Assay for Rab9 Promoter Activators; Huh7 Rab9 promoter-luciferase reporter, luminescence, 24 h; Potency, µM (doses to about 9.22 µM), for the others: top-dose activation, negative = inhibition, most hits filed as activators; 320,000 tested, 2.8% active; further: % of control where 0% means no effect; nearly all actives have a fitted effect of over 60% in size
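Quantitative HTS format; Huh7 Rab9-luciferase reporter cells (1500/well) receive compound 2 h post-plating, incubate 24 h at 37 °C, then get luciferase reagent for 10 min before luminescence reading.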
ELG1 genotoxic – qHTS screen for small molecules that induce genotoxicity in human embryonic kidney (HEK293T) cells expressing luciferase-tagged ELG1. HEK293T ELG1-luciferase reporter, luminescence, 16 h. Potency, µM (titrated, usually from 46 µM), without a hit: at the highest dose activity change, positive = activation, actives largely listed as activators. 330,000 tested, 1.3% active; further: % of control where 0% means no effect; nearly all actives have a fitted effect of over 60% in size
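HEK293T cells expressing luciferase-tagged ELG1 were exposed to compound or DMSO vehicle for 16 hr at 37 °C and 5% CO2. Luciferase activity was then measured with ONE-Glo after 30 min at room temperature.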
Starred values were filed as active, the others as inactive; ? = inconclusive; nt = no result given; [ ] = dose if it differs, or a comment. Most compounds without a hit are left out; they make up all but 7.3% or so of the library. The call rests on the fitted dose curve; in most records, active means well fitted curve in the direction sought with a large enough effect; inconclusive means small, poorly fitted or top-dose-only effect, or another doubt; inactive means no such curve, though single readings can be large; an effect the other way counts as inactive or inconclusive. Potency means the concentration at half of the fitted maximal effect.

SMILES | Luc counter | NPC1 promoter act | FLuc modulator | SMN2 splice enh | Rab9 prom act | ELG1 genotoxic
COc1ccc(/C=C/C(=O)Oc2ccc(C)cc2)cc1 | nt | -3% | 12µM* | nt | 10% | -1%
Cc1ccc(Nc2cc(C)c3c(O)cccc3n2)cc1C | nt | ? | 9.5µM* | nt | ? | ?
Cc1nc(NC(=O)c2cccs2)ccc1Br | -13% | 3.5µM* | 6µM* | 11µM* | 3.5µM* | ?
COCc1c(C(=O)N2CCc3ccccc32)oc2ccccc12 | nt | -23% | ? | nt | 3% | 3%
Cc1ccc2c(CN(C)Cc3cccc(F)c3)cc(=O)oc2c1C | nt | 14% | ? | nt | -3%[1.84 µM] | 3%
Cc1ccc2c(CNCCc3ccco3)c(C(=O)O)n(Cc3ccc(F)cc3)c2c1 | nt | nt | 1% | nt | nt | nt
Oc1ccc(N=Nc2ccc3c(c2)OCCO3)c(O)c1 | nt | 1.3µM* | 1.2µM* | nt | 1.1µM* | ?
Cc1ccsc1CN(C(=O)c1ccc(OCC(C)C)cc1)C1CCS(=O)(=O)C1 (configuration not stated) | nt | nt | 2% | -44% | nt | nt
O=C(c1ccccc1)c1ccc2c(c1)OCCCO2 | nt | 1.8µM* | 8.5µM* | nt | 1.4µM* | ?
O=C(Cc1ccc(Cl)cc1)Nc1cccc(C(=O)Nc2ccccc2C(=O)O)c1 | nt | -4% | -19% | nt | -7% | 1%
Cc1nc2cc(Nc3nnc(-c4ccccc4)c4ccccc34)ccc2n1C | nt | 3.5µM* | 0.67µM* | nt | ? | ?
Cc1ccnc(N/C=C/C(=O)c2ccc(Br)cc2)c1 | nt | 1.6µM* | 0.95µM* | nt | 1.1µM* | ?
Cc1ccc(NC(=O)c2cc3nc(-c4ccc5c(c4)OCO5)cc(C(F)(F)F)n3n2)cc1Cl | nt | nt | -2% | 7% | nt | nt
N#Cc1ccsc1NC(=O)COC(=O)c1ccc(Br)o1 | nt | nt | nt | nt | nt | 4%
Cc1nc2nc(NC(=O)c3ccc(C(C)(C)C)cc3)[nH]n2c(=O)c1C | nt | nt | -13% | 6% | nt | nt
CCCCOc1ccc(C(=O)Nc2onc3c2CCCC3)cc1 | nt | nt | 1.7µM* | 22µM* | nt | nt
O=C(/C=C/Nc1ccc(F)cc1)c1ccco1 | ? | 4µM* | 0.95µM* | 16µM* | 2.8µM* | 2.1µM*
CCOc1ccc(NC(=O)c2cc3sc(Cl)cc3n2CC)cc1 | nt | nt | -2% | -2% | nt | nt
C/C(=N\Nc1nncc2ccccc12)c1ccc(C(C)(C)C)cc1 | nt | ? | 7.6µM* | nt | 18%[1.84 µM] | 18%
COc1ccc(NC(=O)c2ccc(C)cc2)cc1 | nt | 0.4µM* | 2.7µM* | nt | 0.45µM* | 2.1µM*
O=c1c(-c2ccc(Cl)cc2)c[nH]n1-c1ccccc1 | nt | ? | 9.5µM* | nt | 0%[1.84 µM] | 12%
Cc1ccc(NC(=O)COC(=O)CCC(=O)c2cccs2)c(Br)c1 | nt | -1% | -13% | nt | 2% | 2%
COc1ncc2nc(CCc3ccccc3)c(=O)n(C3CC3)c2n1 | -3% | nt | nt | -8% | nt | nt
Nc1cc(Cl)ccc1Oc1ccc2ccccc2c1 | -1% | 21% | ? | 6% | 18% | ?
O=C(NCC(=O)N1CCCCC1)c1ccc(Cl)cc1Cl | -3% | ? | 19µM* | ? | 4µM* | 16µM*
SMILES | Luc counter | NPC1 promoter act | FLuc modulator | SMN2 splice enh | Rab9 prom act | ELG1 genotoxic
c1ccc(-c2cnnc(N3CCCCC3)n2)cc1 | -4% | 2.5µM* | 11µM* | 29% | 1.4µM* | ?
Cc1ccc(OCCNC(=O)c2ccc3ccccc3n2)cc1 | nt | -6% | ? | nt | 3% | 21%
COc1ccc(CNC(=O)CCC(=O)N2CC3CCCN3c3ccccc32)cc1 (configuration not stated) | nt | nt | -2% | nt | nt | nt
O=C1c2ccccc2C(=O)c2c(Nc3cc4c5c(ccc6c7ccc8c9c(cc(Nc%10cccc%11c%10C(=O)c%10ccccc%10C%11=O)c(c3c56)c97)-c3ccccc3C8=O)C(=O)c3ccccc3-4)cccc21 | -4%[7.66 µM] | nt | nt | 13%[9.22 µM] | nt | nt
Cc1ccc(Nc2nc(C)cc(C)n2)c(Br)c1 | 1% | 22% | 21µM* | 4% | 19% | 8%
Clc1ccc(/C=C/c2ncc3ccccn23)cc1 | 0% | 1.6µM* | 6.7µM* | nt | 1µM* | ?
Cc1nc(-c2ccccc2)cn(O)c1=O | 1% | -2% | -19% | 2% | 8% | 4%
O=C(NCc1ccccn1)c1ccc(-c2ccccc2)cc1 | -4% | ? | 12µM* | nt | ? | ?
C=C(C)CNC(=O)CCc1nnc(C2(c3ccc(Cl)cc3)CCC2)o1 | 2% | 11% | ? | nt | ? | 12%
COc1ccc(CCNC(=O)c2ccc3c(c2)c(C)c(C)n3Cc2ccccc2)c(OC)c1OC | nt | nt | -20% | nt | nt | nt
CNS(=O)(=O)c1cccc(C(=O)OCC(=O)c2ccc3c(c2)OCCO3)c1 | nt | 9% | 0.38µM* | nt | 20% | -1%
O=C(O)c1cccc(N/N=C/c2ccc(OC(F)(F)F)cc2)c1 | nt | ? | 0.067µM* | nt | 0.032µM* | ?
C=CC1=C(C)/C(=C/c2[nH]c(Cc3[nH]c(/C=C4\NC(=O)C(C)=C4C=C)c(C)c3CCC(=O)O)c(CCC(=O)O)c2C)NC1=O | -10% | nt | nt | -9% | nt | nt
C[Si](C)(C)C#Cc1ccccc1NC(=S)Nc1ccccc1 | -4% | nt | nt | 24% | nt | nt
COc1nc(Cl)nc(Cl)c1Cl (tested in a mixture with another compound) | -6%[7.66 µM] | nt | nt | -2%[9.22 µM] | nt | nt
CCn1c(SCc2ccc(F)cc2Cl)nc(=O)c2c(C(=O)OC)cc(C3CC3)nc21 | nt | nt | -16% | nt | nt | nt
C[C@H]1Cc2c(COc3ccccc3)nc3c(c2CO1)CN(S(=O)(=O)c1ccc2c(c1)OCCN2C)CC3 | -8%[7.66 µM] | nt | nt | -1%[9.22 µM] | nt | nt
CCOc1ccc(N2C(=O)CC(SCCN)C2=O)cc1 (configuration not stated) | -8% | 1.4µM* | 17µM* | 11µM* | 2.2µM* | ?
CCOC(=O)c1sc(-c2ccccc2)cc1N | -6% | ? | 13µM* | ? | ? | 13µM*
